Screening results (PubChem)
Most compounds without a hit are left out; they make up all but 3% or so of the library.
esBAF inh – blocks esBAF chromatin remodeling in mouse ES cells; Bmi1-luciferase knock-in reporter, 24 h; 100% = twice the neutral-well signal; reporter increase, % at 12.5 µM; hit rate 2% among 350,000; in the data active = activation above about 40%; inconclusive = no clear call, values can overlap the other calls;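 note: a rise in the Bmi1 reporter signal indicates esBAF inhibition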
PfHsp90 yeast 2 – growth inhibition of yeast expressing Plasmodium Hsp90 | S. cerevisiae expressing PfHsp90, BacTiter-Glo ATP, 48 h; yeast lacking PDR1 and PDR3 efflux regulators | inhibition, % at 9.4 µM | hit rate 0.32% among 310,000;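 active = every replicate shows inhibition above about 80%, whatever the replicate mean, limit read from the data; inconclusive = mean inhibition reaches the set limit but some replicate falls short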
Vif inh – inhibitors of HIV Vif. HEK293T cells, Vif self-association by quenched fluorescence, imaging, 24 h. inhibition, % at 7.49 µM. hit rate 0.35% among 340,000; in the data active = inhibition above about 50%, passing the limit was not always enough; inconclusive = no clear call, values can overlap the other calls; inactive = below about 31%
N-glyco inh – N-linked glycosylation inhibition | D54 ERlucT glycosylation luciferase reporter, 24 h; percent of 100 nM tunicamycin response | hit rate 0.23% among 360,000 | reporter increase, % at 12.5 µM;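 active = mean luciferase reporter signal, scaled so untreated is 0 and the glycosylation-blocking control 100, at or above a set limit in every replicate; inconclusive = mean reaches the limit but not every replicate does; inactive = mean below the limit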;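 note: luciferase carries N-glycosylation sites so blocking glycosylation raises the light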
MITF act – MITF TRPM1 promoter activation in melanoma cells; SK-MEL-5 TRPM1-promoter luciferase, 24 h; % of positive control, neutral wells = 0; hit rate 0.75% among 300,000; activation, % at 12.5 µM;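 active = mean activation of at least 80% with every replicate also reaching 80%; inconclusive = mean reaches 80% but some replicate falls short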
Wnt bcat act – activates Wnt/beta-catenin signaling in a reporter cell assay. activator, plate reader. activation, % at 9.35 µM. hit rate 1.2% among 300,000; in the data active = activation above about 30%, passing the limit was not always enough; inconclusive = no clear call, values can overlap the other calls
Of the large screens only hits and unclear results are named; the others gave an inactive call.

C#CC[N+](C)(C)CCCCCCCCCC	N-glyco inh 40 (no result: esBAF inh)
C[C@H]1CCCCO[C@@H](CN(C)Cc2ccncc2)[C@@H](C)CN([C@@H](C)CO)C(=O)c2cc(NC(=O)Nc3ccc4c(c3)OCO4)ccc2O1	esBAF inh 80.0 (no result: PfHsp90 yeast 2, Vif inh, N-glyco inh, MITF act, Wnt bcat act)
Cc1ccc(/C=N/Nc2nc(Cl)c(Cl)cc2Cl)s1	esBAF inh 60, Wnt bcat act 72 (no result: Vif inh)
Cc1nnc(NC(=O)c2ccccc2-c2ccccc2C(=O)O)s1	none (no result: esBAF inh)
CC(=O)NC(Cc1c[nH]c2ccccc12)C(=O)OCC(=O)Nc1ccc2c(c1)OCO2 (stereo not given)	none
CNc1ccc(/C=C2\COc3ccccc3C2=O)cc1[N+](=O)[O-]	esBAF inh 49 (no result: Wnt bcat act)
O=C(c1ccccc1-c1nc(-c2ccccc2Cl)no1)N1CCOCC1	none
Cc1ccc(NC(=S)NC(=O)C2CCCC2)cc1C	MITF act 114 (no result: esBAF inh)
O=C(CSc1nc2ccc(NC(=O)c3ccccc3C(=O)O)cc2s1)Nc1ccc(F)c([N+](=O)[O-])c1	Wnt bcat act 35.0
CCOc1ccc(NC(=S)NNc2ccnc3cc(Cl)ccc23)cc1	none (no result: esBAF inh, PfHsp90 yeast 2)
CC(=O)Nc1ccc2c(c1)nc(CCN1CCC(C)CC1)n2C	none
CC(=O)N1CCN(c2ccc(NC(=O)c3cc4ccccc4o3)cc2)CC1	none
Cc1ccc(-c2cc(-c3ccc(F)cc3)c(C#N)c(N)n2)o1	PfHsp90 yeast 2 120.0
CCOc1ccc2oc(C(=O)O)c(C)c2c1	none
Cc1cc(NC(=O)Nc2ccc(Cl)cc2)no1	esBAF inh 47.4
C/C(=N\Nc1nc(C)cc(-c2ccccc2)n1)c1ccccc1	esBAF inh 63 (no result: MITF act)
CN(C)c1ccc(C=c2c3ccccc3n3c2cc(-c2ccccc2)[n+]3C)cc1	PfHsp90 yeast 2 105, N-glyco inh inconclusive (no result: esBAF inh)
COc1cc(C(=O)OC2CC3CCC2(C)C3(C)C)ccc1OC(C)=O (stereo not given)	esBAF inh 48.7
c1ccc(COc2ccc(OCCn3cncn3)cc2)cc1	esBAF inh 68.4, MITF act inconclusive (no result: Vif inh, Wnt bcat act)
Cc1cc(C)n(Cc2ccccc2Cl)n1	none (no result: Wnt bcat act)
CN(C)c1ccc(/C=N/NC(=O)c2ccco2)cc1	Wnt bcat act 42
Cc1ccnc(NCc2cc(C)ccc2O)c1	esBAF inh 56 (no result: MITF act)
CCOC(=O)N1CCN(S(=O)(=O)c2ccc(F)c(C(=O)Nc3ccc(C)c(Cl)c3)c2)CC1	none (no result: esBAF inh)
O=C(Nc1ccccc1)OC1CCS(=O)(=O)C1 (stereo not given)	none (no result: esBAF inh)
O=C(Nc1nnc(C2CCCCC2)s1)c1cccs1	esBAF inh 50.8, Wnt bcat act 58.0 (no result: MITF act)
Cc1ccc2c(c1)c1cccc3c1n2CCN3CCC(N)=O	esBAF inh 74.8 (no result: Wnt bcat act)
O=CNC1c2ccccc2CCc2ccccc21	Vif inh 61
[N-]=[N+]=NC[C@H](Cc1ccccc1)N1CCN(Cc2ccccc2)CCC1=O	none
Cc1ccccc1NC(=S)N(Cc1cccs1)C1CCCC1	Vif inh 51.3
Cc1cc2c(c(=O)n1C)C(Cc1ccccc1)C(C#N)=C(N)O2 (stereo not given)	esBAF inh 50.0 (no result: PfHsp90 yeast 2, MITF act)
COc1ccc(N(C(C)C(=O)N/N=C/c2cccnc2)S(C)(=O)=O)cc1 (stereo not given)	none (no result: esBAF inh)
CC(=O)c1cccc(NC(=O)N(c2ccccc2)c2ccccc2)c1	none (no result: MITF act)
COc1ccccc1C(=O)Nc1nnc(-c2ccccc2)s1	esBAF inh 47 (no result: MITF act)
CNC(=O)COc1ccc(C=O)cc1OC	none (no result: esBAF inh, Wnt bcat act)
Cc1ccc(C(=O)Nc2nn(C)c3cccc(F)c23)cc1	Vif inh 50 (no result: PfHsp90 yeast 2, MITF act)
CN(C(=O)c1ccco1)c1nnc(C23CC4CC(CC(C4)C2)C3)s1	esBAF inh 67.0 (no result: MITF act)
Cc1cccnc1NC(=O)Nc1ccc(Cl)cc1	esBAF inh 71
CCc1ccc(CCC(=O)Nc2ccccc2C(=O)O)o1	none (no result: PfHsp90 yeast 2, Wnt bcat act)
COCCNC(=O)c1sc(=O)n(Cc2ccc(SC)cc2)c1C	none (no result: PfHsp90 yeast 2, MITF act)
Cc1ccccc1CS(=O)(=O)c1nnc([C@H](Cc2ccccc2)NC(=O)OC(C)(C)C)o1	PfHsp90 yeast 2 109.1 (no result: Vif inh)
Cc1cc(C)nc(NC(N)=NC(C)c2ccccc2)n1 (stereo not given)	none (no result: esBAF inh, PfHsp90 yeast 2, Vif inh, N-glyco inh, MITF act)
CC1CC(C)CN(CCCNC(=O)C2CCCN(c3nnc(N4CCCC4=O)s3)C2)C1 (stereo not given)	none (no result: Wnt bcat act)
Cc1ccc(SCC(=O)c2ccc[nH]2)cc1	esBAF inh 61
COc1ccc(OC)c(NS(=O)(=O)c2cccs2)c1	none (no result: Wnt bcat act)
CC1=C(C(=O)OC(C)C)C(c2cccs2)NC(=O)N1 (stereo not given)	none
O=C(NCc1cccs1)c1nc2ncccn2n1	none (no result: Wnt bcat act)
FC(F)Sc1nnc(-c2cccs2)n1-c1ccccc1	none (no result: Wnt bcat act)
O=c1cc(Cl)[nH]c(=O)n1Cc1ccc(F)cc1	none
CC(C)c1cn(CC[C@H]2CC[C@H](NS(=O)(=O)c3ccc(Cl)cc3)[C@H](CO)O2)nn1	none (no result: PfHsp90 yeast 2, Vif inh, N-glyco inh, MITF act, Wnt bcat act)
Fc1ccc(-c2nc3ccc(Br)cn3c2Cc2cccc(F)c2)cc1	none (no result: PfHsp90 yeast 2, Vif inh, MITF act)
CCC(C)[C@@H](NC(=O)OC(C)(C)C)c1nnc(S(=O)(=O)Cc2cccc(C)c2)o1 (stereo not given in full)	PfHsp90 yeast 2 121.3 (no result: esBAF inh, Wnt bcat act)
O=[N+]([O-])c1ccccc1N/N=C/c1ccccc1	esBAF inh 44 (no result: MITF act)
Cc1ccc(C(=O)NNC(=S)NC(=O)c2ccco2)cc1	none (no result: esBAF inh)
COc1ccc(S(=O)(=O)N(C)C[C@@H]2Oc3ccc(NC(=O)NC(C)C)cc3C(=O)N([C@H](C)CO)C[C@H]2C)cc1	none (no result: PfHsp90 yeast 2, Vif inh, N-glyco inh, MITF act, Wnt bcat act)
NC(=S)NN=C(c1ccc(F)cc1)C1CC1	Vif inh 70
NC(=O)NC(=O)COC(=O)c1ccc2noc(-c3ccccc3)c2c1	esBAF inh 68
COc1cccc(NC(=O)Nc2cc(C)ccc2F)c1	esBAF inh 61.1 (no result: MITF act, Wnt bcat act)
COc1cccc(NC(=O)Cc2cn(C)c3ccccc23)c1	none (no result: Wnt bcat act)
Cc1ccc(C(C)C)c(OCC(=O)N2CCOCC2)c1	none (no result: Wnt bcat act)
CC(C)(C)C1CCC(=O)N(CCSc2ccccc2)CC1 (stereo not given)	esBAF inh 62.4, MITF act 96.4, Wnt bcat act 46.9 (no result: Vif inh)
CCOC(=O)c1cc(-c2ccccc2)nn1Cc1cc(C)no1	MITF act 87 (no result: PfHsp90 yeast 2)
COc1ccc(-c2ccc(C(=O)Nc3ccc(Cl)cc3)c3occc23)c(C)c1	esBAF inh 80 (no result: PfHsp90 yeast 2, MITF act)
COc1cc(NC(=O)c2ccc(-c3c(C)noc3C)c3ccoc23)cc(OC)c1OC	N-glyco inh 33 (no result: PfHsp90 yeast 2, MITF act)
Cc1ccc(/C=C2/CNC/C(=C/c3ccc(C)cc3)C2=O)cc1	Vif inh 120
O=C(Cc1ccccc1[N+](=O)[O-])NCc1ccccc1Cl	none
COc1ccc(-c2csc(Nc3ncccc3C)n2)cc1OC	esBAF inh 87
COc1ccc([C@H]2CC(=O)C[C@@H](CCn3cc(-c4ccccc4)nn3)O2)cc1	none (no result: esBAF inh, PfHsp90 yeast 2, Vif inh, N-glyco inh, MITF act)
Cc1ccc(NC(=O)CNCc2cccs2)cc1Br	esBAF inh inconclusive
